# According to the supplement of paper PMC8728848:
# Only a selection was taken, and the strongest signals are over-represented in it overall.
# B1: PGP3 (Chlamydia trachomatis), P0CE18 (protein)
# chain: MGNSGFYLYNTQNCVFADNIKVGQMTEPLKDQQIILGTTSTPVAAKMTASDGISLTVSNNPSTNASITIGLDAEKAYQLILEKLGDQILGGIADTIVDSTVQDILDKITTDPSLGLLKAFNNFPITNKIQCNGLFTPRNIETLLGGTEIGKFTVTPKSSGSMFLVSADIIASRMEGGVVLALVREGDSKPYAISYGYSSGVPNLCSLRTRIINTGLTPTTYSLRVGGLESGVVWVNALSNGNDILGITNTSNVSFLEVIPQTNA
# Legend:
# Experiment in all cases: glycan array binding signal (z-score within array); higher = stronger binding
# Settings in all cases: glycan notation: IUPAC condensed, linker removed
# [1] = biological target: Fuc(a1-2)Gal(b1-3)GlcNAc(b1-3)[Gal(b1-4)GlcNAc(b1-6)]Gal(b1-4)Glc
# Method in brief: (§1)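 Negative Z-scores can be read as non-binding. The Z-score is calculated within each array and then averaged across arrays of one protein sequence at different concentrations or buffers and across linkers. Arrays, 3228 in all, were curated from the Consortium for Functional Glycomics database and kept only where the protein sequence was available.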
# [2] = biological target: Fuc(a1-2)Gal(b1-3)[Fuc(a1-4)]GlcNAc(b1-3)[Fuc(a1-3)[Gal(b1-4)]GlcNAc(b1-6)]Gal(b1-4)Glc
# Method in brief: as §1
# [3] = biological target: Fuc(a1-2)Gal(b1-4)GlcNAc(b1-2)Man(a1-3)[Fuc(a1-2)Gal(b1-4)GlcNAc(b1-2)Man(a1-6)]Man(b1-4)GlcNAc(b1-4)GlcNAc
# Method in brief: as §1
# [4] = biological target: Fuc(a1-2)Gal(b1-4)GlcNAc(b1-2)[Fuc(a1-2)Gal(b1-4)GlcNAc(b1-4)]Man(a1-3)[Fuc(a1-2)Gal(b1-4)GlcNAc(b1-2)Man(a1-6)]Man(b1-4)GlcNAc(b1-4)GlcNAc
# Method in brief: as §1
# [5] = biological target: Fuc(a1-2)[Gal(a1-3)]Gal(b1-3)GlcNAc(b1-2)Man(a1-3)[Fuc(a1-2)[Gal(a1-3)]Gal(b1-3)GlcNAc(b1-2)Man(a1-6)]Man(b1-4)GlcNAc(b1-4)GlcNAc
# Method in brief: as §1
# [6] = biological target: Fuc(a1-2)[Gal(a1-3)]Gal(b1-3)GlcNAc(b1-2)Man(a1-3)[Fuc(a1-2)[Gal(a1-3)]Gal(b1-3)GlcNAc(b1-2)Man(a1-6)]Man(b1-4)GlcNAc(b1-4)[Fuc(a1-6)]GlcNAc
# Method in brief: as §1
# [7] = biological target: Fuc(a1-2)[Gal(a1-3)]Gal(b1-4)GlcNAc
# Method in brief: as §1
# [8] = biological target: Fuc(a1-2)[Gal(a1-4)]Gal(b1-4)GlcNAc
# Method in brief: as §1
# [9] = biological target: Fuc(a1-2)[GalNAc(a1-3)]Gal(b1-3)GlcNAc
# Method in brief: as §1
# [10] = biological target: Fuc(a1-2)[GalNAc(a1-3)]Gal(b1-3)GlcNAc(b1-3)GalNAc
# Method in brief: as §1
# [11] = biological target: Fuc(a1-2)[GalNAc(a1-3)]Gal(b1-4)GlcNAc(b1-3)Gal(b1-4)GlcNAc
# Method in brief: as §1
# [12] = biological target: Fuc(a1-3)[Gal(b1-4)]GlcNAc(b1-2)Man(a1-3)[Fuc(a1-3)[Gal(b1-4)]GlcNAc(b1-2)Man(a1-6)]Man(b1-4)GlcNAc(b1-4)GlcNAc
# Method in brief: as §1
# [13] = biological target: Fuc(a1-3)[Gal(b1-4)]GlcNAc(b1-2)Man(a1-3)[Fuc(a1-3)[Gal(b1-4)]GlcNAc(b1-2)Man(a1-6)]Man(b1-4)GlcNAc(b1-4)[Fuc(a1-6)]GlcNAc
# Method in brief: as §1
# [14] = biological target: Gal(a1-3)Gal(b1-4)[Fuc(a1-3)]GlcNAc
# Method in brief: as §1
# [15] = biological target: Gal(a1-4)Gal(b1-3)GlcNAc(b1-2)Man(a1-3)[Gal(a1-4)Gal(b1-3)GlcNAc(b1-2)Man(a1-6)]Man(b1-4)GlcNAc(b1-4)GlcNAc
# Method in brief: as §1
# [16] = biological target: Gal(a1-4)Gal(b1-4)GlcNAc(b1-3)Gal(b1-4)Glc
# Method in brief: as §1
# Gal(b1-2)Gal = biological target: Gal(b1-2)Gal
# Method in brief: as §1
# [17] = biological target: Gal(b1-4)GlcNAc(b1-2)Man(a1-3)[Gal(b1-4)GlcNAc(b1-2)][GlcNAc(b1-4)]Man(b1-4)GlcNAc(b1-4)GlcNAc
# Method in brief: as §1
# [18] = biological target: Gal(b1-4)GlcNAc(b1-3)Gal(b1-4)Glc
# Method in brief: as §1
# [19] = biological target: Gal(b1-4)GlcNAc(b1-3)Gal(b1-4)[Fuc(a1-3)]GlcNAc(b1-3)Gal(b1-4)[Fuc(a1-3)]GlcNAc
# Method in brief: as §1
# Gal3S(b1-4)Glc = biological target: Gal3S(b1-4)Glc
# Method in brief: as §1
# [20] = biological target: GalNAc(a1-3)GalNAc(b1-3)Gal(a1-4)Gal(b1-4)Glc
# Method in brief: as §1
# [21] = biological target: GalNAc(b1-3)Gal(a1-6)Gal(b1-4)Glc
# Method in brief: as §1
# GalNAc(b1-6)GalNAc = biological target: GalNAc(b1-6)GalNAc
# Method in brief: as §1
# [22] = biological target: Glc(a1-4)Glc(a1-4)Glc(a1-4)Glc
# Method in brief: as §1
# [23] = biological target: GlcNAc(a1-4)Gal(b1-4)GlcNAc(b1-3)Gal(b1-4)GlcNAc
# Method in brief: as §1
# GlcNAc(b1-4)GlcNAc = biological target: GlcNAc(b1-4)GlcNAc
# Method in brief: as §1
# [24] = biological target: GlcNAc(b1-4)GlcNAc(b1-4)GlcNAc(b1-4)GlcNAc(b1-4)GlcNAc
# Method in brief: as §1
# Kdn(a2-3)Gal(b1-4)GlcNAc = biological target: Kdn(a2-3)Gal(b1-4)GlcNAc
# Method in brief: as §1
# [25] = biological target: Kdn(a2-3)Gal(b1-4)[Fuc(a1-3)]GlcNAc
# Method in brief: as §1
# [26] = biological target: Man(a1-2)Man(a1-3)[Man(a1-2)Man(a1-6)]Man
# Method in brief: as §1
# [27] = biological target: Man(a1-2)Man(a1-6)[Man(a1-3)]Man(a1-6)[Man(a1-2)Man(a1-2)Man(a1-3)]Man
# Method in brief: as §1
# Man(a1-3)[Man(a1-6)]Man = biological target: Man(a1-3)[Man(a1-6)]Man
# Method in brief: as §1
# [28] = biological target: Man(a1-3)[Man(a1-6)]Man(a1-6)[Man(a1-3)]Man
# Method in brief: as §1
# Neu5Ac(a2-3)Gal = biological target: Neu5Ac(a2-3)Gal
# Method in brief: as §1
# [29] = biological target: Neu5Ac(a2-3)Gal6S(b1-4)GlcNAc
# Method in brief: as §1
# [30] = biological target: Neu5Ac(a2-6)GlcNAc(b1-4)GlcNAc
# Method in brief: as §1
# [31] = biological target: Neu5Ac(a2-8)Neu5Ac(a2-8)Neu5Ac
# Method in brief: as §1
# [32] = biological target: Neu5Ac(a2-8)Neu5Ac(a2-8)Neu5Ac(a2-3)Gal(b1-4)Glc
# Method in brief: as §1
# [33] = biological target: Neu5Ac9Ac(a2-3)Gal(b1-3)GlcNAc
# Method in brief: as §1
# [34] = biological target: Neu5Gc(b2-6)Gal(b1-4)GlcNAc
# Method in brief: as §1
binder,measurement,setting,value
B1,glycan array binding signal (z-score),[1],0.289
same,glycan array binding signal (z-score),[2],-0.443
same,glycan array binding signal (z-score),[3],-0.053
same,glycan array binding signal (z-score),[4],2.62
same,glycan array binding signal (z-score),[5],5.67
same,glycan array binding signal (z-score),[6],0.251
same,glycan array binding signal (z-score),[7],-1.17
same,glycan array binding signal (z-score),[8],-0.649
same,glycan array binding signal (z-score),[9],0.499
same,glycan array binding signal (z-score),[10],2.46
same,glycan array binding signal (z-score),[11],0.028
same,glycan array binding signal (z-score),[12],2.78
same,glycan array binding signal (z-score),[13],-0.169
same,glycan array binding signal (z-score),[14],-0.404
same,glycan array binding signal (z-score),[15],3.06
same,glycan array binding signal (z-score),[16],-0.099
same,glycan array binding signal (z-score),Gal(b1-2)Gal,0.34
same,glycan array binding signal (z-score),[17],1.19
same,glycan array binding signal (z-score),[18],-0.67
same,glycan array binding signal (z-score),[19],0.322
same,glycan array binding signal (z-score),Gal3S(b1-4)Glc,-0.636
same,glycan array binding signal (z-score),[20],1.04
same,glycan array binding signal (z-score),[21],2.89
same,glycan array binding signal (z-score),GalNAc(b1-6)GalNAc,0.114
same,glycan array binding signal (z-score),[22],0.478
same,glycan array binding signal (z-score),[23],1.53
same,glycan array binding signal (z-score),GlcNAc(b1-4)GlcNAc,0.682
same,glycan array binding signal (z-score),[24],1.18
same,glycan array binding signal (z-score),Kdn(a2-3)Gal(b1-4)GlcNAc,1.53
same,glycan array binding signal (z-score),[25],0.816
same,glycan array binding signal (z-score),[26],0.09
same,glycan array binding signal (z-score),[27],0.585
same,glycan array binding signal (z-score),Man(a1-3)[Man(a1-6)]Man,-0.232
same,glycan array binding signal (z-score),[28],0.157
same,glycan array binding signal (z-score),Neu5Ac(a2-3)Gal,0.478
same,glycan array binding signal (z-score),[29],2.5
same,glycan array binding signal (z-score),[30],-1.37
same,glycan array binding signal (z-score),[31],1.11
same,glycan array binding signal (z-score),[32],2.79
same,glycan array binding signal (z-score),[33],2.73
same,glycan array binding signal (z-score),[34],-1.1
